# The whole screen tested about 5,500 compounds, of which about 2,000 (36%) were called active. About 18% were inconclusive and are not listed. The list shows a part of the results. Values without a mark were called inactive. Cut-off read from the data, not from the text of the source: active = normalized growth mostly below about 0.91 (no sharp cut-off); inconclusive = no clear call, values can overlap the other calls; inactive = mostly above about 0.92.
# Assay: chemical genetic growth profiling, strain panel (AID 1159580);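 note: tested at 20 µM; growth read once vehicle control cultures reached saturation at 30 °C; 1 = growth at the plate median or of vehicle wells; lower values mean less growth of the strain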
# Details: S. cerevisiae deletion strains, growth OD
# [1] = locus YAR019C, strain CDC15, stronger effect = lower value
# [2] = locus YBL105C, strain PKC1, stronger effect = lower value
# [3] = locus YBR135W, strain CKS1, stronger effect = lower value
# [4] = locus YBR136W, strain MEC1, stronger effect = lower value
# [5] = locus YBR160W, strain CDC28, stronger effect = lower value
# [6] = locus YDL017W, strain CDC7, stronger effect = lower value
# [7] = locus YDL028C, strain MPS1, stronger effect = lower value
# [8] = locus YDL101C, strain DUN1, stronger effect = lower value
# [9] = locus YDL108W, strain KIN28, stronger effect = lower value
# [10] = locus YDL132W, strain cdc53, stronger effect = lower value
# [11] = locus YDL214C, strain PRR2, stronger effect = lower value
# [12] = locus YDR052C, strain DBF4, stronger effect = lower value
# [13] = locus YDR054C, strain cdc34, stronger effect = lower value
# [14] = locus YDR226W, strain ADK1, stronger effect = lower value
# [15] = locus YDR477W, strain SNF1, stronger effect = lower value
# [16] = locus YER123W, strain YCK3, stronger effect = lower value
# [17] = locus YER133W, strain GLC7, stronger effect = lower value
# [18] = locus YFL009W, strain cdc4, stronger effect = lower value
# [19] = locus YFL029C, strain CAK1, stronger effect = lower value
# [20] = locus YFR003C, strain YPI1, stronger effect = lower value
# [21] = locus YFR019W, strain FAB1, stronger effect = lower value
# [22] = locus YFR028C, strain CDC14, stronger effect = lower value
# [23] = locus YGR040W, strain KSS1, stronger effect = lower value
# [24] = locus YGR052W, strain FMP48, stronger effect = lower value
# [25] = locus YGR092W, strain DBF2, stronger effect = lower value
# [26] = locus YHR030C, strain SLT2, stronger effect = lower value
# [27] = locus YHR079C, strain IRE1, stronger effect = lower value
# [28] = locus YHR082C, strain KSP1, stronger effect = lower value
# [29] = locus YHR205W, strain SCH9, stronger effect = lower value
# [30] = locus YIL147C, strain SLN1, stronger effect = lower value
# [31] = locus YJL095W, strain BCK1, stronger effect = lower value
# [32] = locus YJL128C, strain PBS2, stronger effect = lower value
# [33] = locus YJL157C, strain FAR1, stronger effect = lower value
# [34] = locus YJR016C, strain ILV3, stronger effect = lower value
# [35] = locus YJR066W, strain TOR1 (second series), stronger effect = lower value
# [36] = locus YJR066W, strain TOR1, stronger effect = lower value
# [37] = locus YKL048C, strain ELM1, stronger effect = lower value
# [38] = locus YKL067W, strain YNK1, stronger effect = lower value
# [39] = locus YKL101W, strain HSL1, stronger effect = lower value
# [40] = locus YKL193C, strain SDS22, stronger effect = lower value
# [41] = locus YKL203C, strain TOR2, stronger effect = lower value
# [42] = locus YLR113W, strain HOG1, stronger effect = lower value
# [43] = locus YLR133W, strain CKI1, stronger effect = lower value
# [44] = locus YLR403W, strain SFP1, stronger effect = lower value
# [45] = locus YML070W, strain DAK1, stronger effect = lower value
# [46] = locus YMR001C, strain CDC5, stronger effect = lower value
# [47] = locus YMR205C, strain PFK2 (second series), stronger effect = lower value
# [48] = locus YMR277W, strain FCP1, stronger effect = lower value
# [49] = locus YNL006W, strain LST8, stronger effect = lower value
# [50] = locus YNL020C, strain ARK1, stronger effect = lower value
# [51] = locus YNL161W, strain CBK1, stronger effect = lower value
# [52] = locus YNL183C, strain NPR1, stronger effect = lower value
# [53] = locus YNL207W, strain RIO2, stronger effect = lower value
# [54] = locus YNL222W, strain SSU72, stronger effect = lower value
# [55] = locus YNL307C, strain MCK1 (second series), stronger effect = lower value
# [56] = locus YOL078W, strain AVO1, stronger effect = lower value
# [57] = locus YOL136C, strain PFK27, stronger effect = lower value
# [58] = locus YOR061W, strain CKA2, stronger effect = lower value
# [59] = locus YOR119C, strain RIO1, stronger effect = lower value
# [60] = locus YOR231W, strain MKK1, stronger effect = lower value
# [61] = locus YOR329C, strain SCD5, stronger effect = lower value
# [62] = locus YPL031C, strain PHO85, stronger effect = lower value
# [63] = locus YPL153C, strain RAD53, stronger effect = lower value
# [64] = locus YPL204W, strain HRR25, stronger effect = lower value
# [65] = locus YPL209C, strain IPL1, stronger effect = lower value
# [66] = locus YPL256C, strain CLN2, stronger effect = lower value
# [67] = locus YPR025C, strain CCL1, stronger effect = lower value
# [68] = locus YPR106W, strain ISR1, stronger effect = lower value
# [69] = locus YPR111W, strain DBF20, stronger effect = lower value
# [70] = strain NNK1, stronger effect = lower value
# [71] = strain TSCII, stronger effect = lower value
structure (smiles),measurement,setting,value
N#C/C(=N/Nc1ccc(Cl)cc1)C(N)=S,normalized growth,[1],0.44 (active)
same,normalized growth,[2],0.434 (active)
same,normalized growth,[3],0.529 (active)
same,normalized growth,[4],0.513 (active)
same,normalized growth,[5],0.515 (active)
same,normalized growth,[6],0.616 (active)
same,normalized growth,[7],0.647 (active)
same,normalized growth,[8],0.345 (active)
same,normalized growth,[9],0.617 (active)
same,normalized growth,[10],0.43 (active)
same,normalized growth,[11],0.176 (active)
same,normalized growth,[12],0.825 (active)
same,normalized growth,[13],0.325 (active)
same,normalized growth,[14],0.57 (active)
same,normalized growth,[15],0.155 (active)
same,normalized growth,[16],0.197 (active)
same,normalized growth,[17],0.194 (active)
same,normalized growth,[18],0.468 (active)
same,normalized growth,[19],0.467 (active)
same,normalized growth,[20],0.644 (active)
same,normalized growth,[21],0.182 (active)
same,normalized growth,[22],0.577 (active)
same,normalized growth,[23],0.179 (active)
same,normalized growth,[24],0.204 (active)
same,normalized growth,[25],0.15 (active)
same,normalized growth,[26],0.208 (active)
same,normalized growth,[27],0.145 (active)
same,normalized growth,[28],0.206 (active)
same,normalized growth,[29],0.226 (active)
same,normalized growth,[30],0.627 (active)
same,normalized growth,[31],0.186 (active)
same,normalized growth,[32],0.628 (active)
same,normalized growth,[33],0.172 (active)
same,normalized growth,[34],0.574 (active)
same,normalized growth,[35],0.234 (active)
same,normalized growth,[36],0.244 (active)
same,normalized growth,[37],0.327 (active)
same,normalized growth,[38],0.167 (active)
same,normalized growth,[39],0.212 (active)
same,normalized growth,[40],0.42 (active)
same,normalized growth,[41],0.217 (active)
same,normalized growth,[42],0.275 (active)
same,normalized growth,[43],0.205 (active)
same,normalized growth,[44],0.175 (active)
same,normalized growth,[45],0.183 (active)
same,normalized growth,[46],0.475 (active)
same,normalized growth,[47],0.236 (active)
same,normalized growth,[48],0.352 (active)
same,normalized growth,[49],0.452 (active)
same,normalized growth,[50],0.182 (active)
same,normalized growth,[51],0.427 (active)
same,normalized growth,[52],0.185 (active)
same,normalized growth,[53],0.515 (active)
same,normalized growth,[54],0.428 (active)
same,normalized growth,[55],0.177 (active)
same,normalized growth,[56],0.483 (active)
same,normalized growth,[57],0.199 (active)
same,normalized growth,[58],0.23 (active)
same,normalized growth,[59],0.225 (active)
same,normalized growth,[60],0.171 (active)
same,normalized growth,[61],0.515 (active)
same,normalized growth,[62],0.207 (active)
same,normalized growth,[63],0.193 (active)
same,normalized growth,[64],0.203 (active)
same,normalized growth,[65],0.601 (active)
same,normalized growth,[66],0.231 (active)
same,normalized growth,[67],0.611 (active)
same,normalized growth,[68],0.475 (active)
same,normalized growth,[69],0.583 (active)
same,normalized growth,[70],0.471 (active)
same,normalized growth,[71],0.495 (active)
N#C/C(=N/Nc1ccc(Cl)cc1)C(=O)C1CC1,normalized growth,[1],0.863 (active)
same,normalized growth,[2],0.86 (active)
same,normalized growth,[3],0.854 (active)
same,normalized growth,[4],0.86 (active)
same,normalized growth,[5],0.863 (active)
same,normalized growth,[6],0.865 (active)
same,normalized growth,[7],0.859 (active)
same,normalized growth,[8],0.903 (active)
same,normalized growth,[9],0.86 (active)
same,normalized growth,[10],0.847 (active)
same,normalized growth,[11],0.807
same,normalized growth,[12],0.862 (active)
same,normalized growth,[13],0.848 (active)
same,normalized growth,[14],0.855 (active)
same,normalized growth,[15],0.674 (active)
same,normalized growth,[16],0.492 (active)
same,normalized growth,[17],0.626 (active)
same,normalized growth,[18],0.844 (active)
same,normalized growth,[19],0.853 (active)
same,normalized growth,[20],0.857 (active)
same,normalized growth,[21],0.916
same,normalized growth,[22],0.854 (active)
same,normalized growth,[23],0.665 (active)
same,normalized growth,[24],0.666
same,normalized growth,[25],0.332 (active)
same,normalized growth,[26],0.416 (active)
same,normalized growth,[27],0.604
same,normalized growth,[28],0.691
same,normalized growth,[29],0.711
same,normalized growth,[30],0.865 (active)
same,normalized growth,[31],0.416 (active)
same,normalized growth,[32],0.862
same,normalized growth,[33],0.757
same,normalized growth,[34],0.854 (active)
same,normalized growth,[35],0.737
same,normalized growth,[36],0.643
same,normalized growth,[37],0.793 (active)
same,normalized growth,[38],0.763
same,normalized growth,[39],0.802
same,normalized growth,[40],0.851 (active)
same,normalized growth,[41],0.706 (active)
same,normalized growth,[42],0.567 (active)
same,normalized growth,[43],0.811
same,normalized growth,[44],0.646 (active)
same,normalized growth,[45],0.735
same,normalized growth,[46],0.855 (active)
same,normalized growth,[47],0.774
same,normalized growth,[48],0.847 (active)
same,normalized growth,[49],0.856 (active)
same,normalized growth,[50],0.805
same,normalized growth,[51],0.86 (active)
same,normalized growth,[52],0.551 (active)
same,normalized growth,[53],0.842 (active)
same,normalized growth,[54],0.848 (active)
same,normalized growth,[55],0.641 (active)
same,normalized growth,[56],0.846 (active)
same,normalized growth,[57],0.752
same,normalized growth,[58],0.81
same,normalized growth,[59],0.667 (active)
same,normalized growth,[60],0.576 (active)
same,normalized growth,[61],0.86 (active)
same,normalized growth,[62],0.592 (active)
same,normalized growth,[63],0.595 (active)
same,normalized growth,[64],0.554 (active)
same,normalized growth,[65],0.853 (active)
same,normalized growth,[66],0.65 (active)
same,normalized growth,[67],0.856 (active)
same,normalized growth,[68],0.92
same,normalized growth,[69],0.876
same,normalized growth,[70],0.885
same,normalized growth,[71],0.85 (active)
CC(C)(C)c1cc(C(=O)/C(C#N)=N\Nc2ccc(Cl)cc2)no1,normalized growth,[1],0.959
same,normalized growth,[2],0.974
same,normalized growth,[3],0.952
same,normalized growth,[4],0.963
same,normalized growth,[5],0.966
same,normalized growth,[6],0.96
same,normalized growth,[7],0.95
same,normalized growth,[8],0.979
same,normalized growth,[9],0.962
same,normalized growth,[11],0.253 (active)
same,normalized growth,[12],0.967
same,normalized growth,[14],0.952
same,normalized growth,[15],0.229 (active)
same,normalized growth,[16],0.146 (active)
same,normalized growth,[17],0.326 (active)
same,normalized growth,[18],0.907
same,normalized growth,[19],0.95
same,normalized growth,[20],0.96
same,normalized growth,[21],0.116 (active)
same,normalized growth,[22],0.958
same,normalized growth,[23],0.321 (active)
same,normalized growth,[24],0.281 (active)
same,normalized growth,[25],0.0911 (active)
same,normalized growth,[26],0.212 (active)
same,normalized growth,[27],0.106 (active)
same,normalized growth,[28],0.154 (active)
same,normalized growth,[29],0.043 (active)
same,normalized growth,[30],0.957
same,normalized growth,[31],0.145 (active)
same,normalized growth,[32],0.396 (active)
same,normalized growth,[33],0.165 (active)
same,normalized growth,[34],0.914
same,normalized growth,[35],0.237 (active)
same,normalized growth,[36],0.169 (active)
same,normalized growth,[37],0.172 (active)
same,normalized growth,[38],0.213 (active)
same,normalized growth,[39],0.106 (active)
same,normalized growth,[40],0.959
same,normalized growth,[41],0.284 (active)
same,normalized growth,[42],0.156 (active)
same,normalized growth,[43],0.112 (active)
same,normalized growth,[44],0.149 (active)
same,normalized growth,[45],0.137 (active)
same,normalized growth,[46],0.958
same,normalized growth,[47],0.137 (active)
same,normalized growth,[48],0.953
same,normalized growth,[49],0.981
same,normalized growth,[50],0.119 (active)
same,normalized growth,[51],0.96
same,normalized growth,[52],0.294 (active)
same,normalized growth,[54],0.966
same,normalized growth,[55],0.0976 (active)
same,normalized growth,[56],0.922
same,normalized growth,[57],0.191 (active)
same,normalized growth,[58],0.103 (active)
same,normalized growth,[59],0.337 (active)
same,normalized growth,[60],0.0922 (active)
same,normalized growth,[61],0.975
same,normalized growth,[62],0.105 (active)
same,normalized growth,[63],0.115 (active)
same,normalized growth,[64],0.115 (active)
same,normalized growth,[65],0.97
same,normalized growth,[66],0.146 (active)
same,normalized growth,[67],0.961
same,normalized growth,[68],0.842 (active)
same,normalized growth,[69],0.874
same,normalized growth,[71],0.948

# Reference: PubChem BioAssay AID1159580 (chemical genetic matrix, 2015)
